Most compounds without a hit are left out; they make up all but 8.7% or so of the library.
JMJD2A Tudor – JMJD2A Tudor domain (human) inhibition | O75164 | AlphaScreen JMJD2A-Tudor / H3K4me3 peptide binding | Potency, µM (doses to about 114 µM), most hits filed as inhibitors | 390,000 tested, 4.4% active | AID 504339; also: nearly all actives have a fitted effect of over 50% in size
BAZ2B block – BAZ2B (human) inhibition; Q9UIF8; AlphaScreen BAZ2B-H3K14Ac peptide displacement; Potency, µM (highest dose often 114 µM), actives largely listed as inhibitors; 360,000 tested, 4.4% active; AID 504333; also: nearly all actives have a fitted effect of over 60% in size
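Compounds, titrated to a top concentration of 110 uM, were incubated 30 min at room temperature with preformed BAZ2B/acetyl-K14 H3 peptide complex (50 nM each). Proximity signal was measured by AlphaScreen after 20 min with beads.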
ALOX12 inh – blocks human arachidonate 12S-lipoxygenase | purified 12hLO, xylenol orange hydroperoxide absorbance | Potency, µM (titrated, usually from 108 µM), hits mostly inhibitors | 580,000 tested, 1.1% active | AID 1671190
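Purified human 12hLO (150 nM final) in 25 mM Hepes, 0.01% Triton X-100, pH 7.0 was preincubated 15 min at room temperature with compound. Then 40 uM arachidonic acid was added, 30 min. Hydroperoxide was read by Fe-XO absorbance ratio 573/405 nm.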
HP1b binding inh – inhibitors of HP1-beta chromodomain binding to methylated histone tails | P83916 | AlphaScreen HP1-beta / biotin-H3K9me3 peptide binding | Potency, µM (top dose mostly 114 µM), most hits filed as inhibitors | 390,000 tested, 0.56% active | AID 540317; also: nearly all actives have a fitted effect of over 70% in size
Target sequence (P83916 whole entry, looked up): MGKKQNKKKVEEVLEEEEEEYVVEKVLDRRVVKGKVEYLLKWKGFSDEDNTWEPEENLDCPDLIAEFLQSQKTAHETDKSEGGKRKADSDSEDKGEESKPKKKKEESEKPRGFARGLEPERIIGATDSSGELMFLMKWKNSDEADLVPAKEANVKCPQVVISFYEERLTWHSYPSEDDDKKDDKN
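Compound inhibition of the preformed complex between 50 nM HP1-beta and 50 nM biotinylated H3K9me3 peptide was read by AlphaScreen. Buffer was PBS pH 7.4 with 0.01% Tween-20. Incubations ran 30 min at room temperature, with 10 ug/mL donor/acceptor beads.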
G9a inh – inhibitors of human histone lysine methyltransferase G9a; Q96KQ7; G9a H3K9 monomethylation, AlphaScreen, 2 h; Potency, µM (doses to about 102 µM), hits mostly inhibitors; 350,000 tested, 8.8% active; AID 504332; also: nearly all actives have a fitted effect of over 75% in size
Target sequence (Q96KQ7 913-1193 limits assumed): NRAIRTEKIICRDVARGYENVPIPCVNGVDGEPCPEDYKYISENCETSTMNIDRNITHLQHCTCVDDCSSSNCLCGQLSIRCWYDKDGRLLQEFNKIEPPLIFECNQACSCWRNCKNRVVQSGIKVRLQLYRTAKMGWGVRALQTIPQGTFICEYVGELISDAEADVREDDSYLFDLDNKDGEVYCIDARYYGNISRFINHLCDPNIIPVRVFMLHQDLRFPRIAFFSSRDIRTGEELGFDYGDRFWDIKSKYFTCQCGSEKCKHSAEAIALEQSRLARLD
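Signal arises when biotinylated H3K9 peptide, once monomethylated, bridges streptavidin donor and antibody-captured acceptor beads. Enzyme at 20 nM was preincubated 15 min with test compounds; peptide 500 nM and SAM 20 uM then reacted for 2 h.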
Sfp inh – inhibitors of Bacillus subtilis Sfp phosphopantetheinyl transferase | Q9F4F7 | Biochemical Sfp PPTase activity, qHTS | Potency, µM, most hits filed as inhibitors | 310,000 tested, 3.5% active | AID 1490;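 also: the enzyme is Sfp with the accession as filed and its product quenches rhodamine fluorescence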
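Buffer: 50 mM Hepes-Na pH 7.6, 10 mM MgCl2, 0.01% Nonidet P-40, 0.01% BSA. Enzyme 15 nM, pre-exposed to compound 15 min; substrates then added and fluorescence change tracked over 30 min.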
Hits are given with their value; n = inactive; u = inconclusive; x = no result shown; ! = not confirmed by another sample; [ ] = remark or other dose. Calls follow the shape of the dose curve; as a rule, active = well fitted curve in the direction sought with a large enough effect; inconclusive = small, poorly fitted or top-dose-only effect, or another doubt; inactive = no such curve, though single readings can be large; an effect the other way counts as inactive or inconclusive.

SMILES	JMJD2A Tudor	BAZ2B block	ALOX12 inh	HP1b binding inh	G9a inh	Sfp inh
CCCN(CCC)C1CCc2ccc(O)cc2C1 (stereo not given)	n	n	n	n	n[12.7 µM]	n
CC/C(=C(\c1ccc(O)cc1)c1ccc(OCCN(C)C)cc1)c1ccccc1	56.2µM	44.7µM	u	n	u	39.8µM
CCn1nc(/C=C/c2ccccc2)nc2c(=O)n(C)c(=O)nc1-2	n	n	n	n	x	u
COc1ccc(Cn2c(O)c(/C=N/NC(=O)c3ccccc3)c(=O)[nH]c2=O)cc1	79.4µM	50.1µM	n	n	n	n
C[C@@H]1O[C@@H](O[C@H]2CC[C@@H](O[C@H]3[C@H](O)C[C@H](c4ccc5c(c4O)C(=O)C4=C(C5=O)[C@@]5(O)C(=O)C[C@](C)(O[C@H]6CC[C@H](O[C@H]7C=CC(=O)[C@H](C)O7)[C@H](C)O6)C[C@@]5(O)C=C4)O[C@@H]3C)O[C@H]2C)C=CC1=O	x	x	n	x	x	5µM
COC(=O)[C@H]1[C@H](CO)[C@H]2Cn3c(cccc3=O)[C@@H]1N2Cc1ccncc1	x	x	n	x	x	x
OC[C@H]1C[C@@H](NC2CCOCC2)[C@H](O)[C@@H]1O	x	x	n	x	x	x
CN1c2ncccc2CN(Cc2ccccc2)CC[C@H]1CO	x	x	n	x	x	x
COc1cccc(N2C(=O)NC(=O)/C(=C/c3ccc([N+](=O)[O-])s3)C2=O)c1	22µM	35µM	u	35µM	11µM	25µM
CCOC(=O)c1c(-n2c(C)cc(/C=C3/C(=O)NC(=O)N(CC)C3=O)c2C)sc2c1CCCC2	n	x	u	n	x	x
COC[C@H]1CCCN1C[C@H]1CN2CC[C@H]1C[C@@H]2CN	x	x	n	x	x	x
CN1CC(C(=O)c2ccc(Cl)cc2)C(c2ccccc2)C1 (stereo not given)	n	n	u	n	44.7µM	n
CN(C)C(=O)Oc1ccnc2cc(Cl)ccc12	n	n	n	n	n	n
Cc1cc(Cc2c(O)[nH]c(=S)[nH]c2=O)ccc1OC(C)C	89.1µM	n	20µM	u	8.91µM	56.2µM
Oc1ccccc1O	39.8µM	n	u	u	1.78µM	x
COc1ccc(/C=C/C=C2C(=O)NC(=S)NC2=O)cc1	n	x	35.5µM	n	x	x
COc1ccccc1NC(=O)Cn1c(=O)oc2cc(S(=O)(=O)N3CCCC3)ccc21	n	n	n	n	n	n
CC(C)CN[C@H]1[C@H](O)[C@H](O)C[C@@H]1c1ccccc1	x	x	n	x	x	x
CN(C)c1ccc(C(O)P(=O)(OC2CCCCC2)OC2CCCCC2)cc1 (stereo not given)	u	44.7µM	n	n	n	n
CCOc1cccc(N2C(=O)/C(=C/c3ccco3)C(=O)NC2=S)c1	22.4µM	31.6µM	11.2µM	20µM	14.1µM	35.5µM
CN1CCN(c2ccc([N+](=O)[O-])c(NCC3CCCO3)c2)CC1 (stereo not given)	n	n	n	n	28.2µM	n
CCn1c(CO)nnc1C1CC(NC(=O)c2cnn(Cc3ccccc3)c2)C1 (stereo not given)	x	x	n	x	x	x
CCCN1CCc2cc(O)cc3c2C1Cc1ccc(O)c(O)c1-3 (stereo not given)	x	x	7.9µM	x	0.32µM	35µM
COc1ccc(CCNCc2ccc(Cl)cc2)cc1	x	x	14.1µM	x	x	x
C#C[C@H]1CN2CC[C@H]1C[C@@H]2CNC(=O)CC(C)(C)C	x	x	n	x	x	x
SMILES	JMJD2A Tudor	BAZ2B block	ALOX12 inh	HP1b binding inh	G9a inh	Sfp inh
O=c1[nH]c(=S)[nH]c(O)c1/C=N/N1CCOCC1	n	n	u	n	50.1µM	u
Clc1ccc2[nH]c3c(c2c1)CCNC3	n	n	n	n	79µM	n
CNc1oc(-c2ccc(C)cc2)nc1P(=O)(OC)OC	x	x	n	x	x	x
NC(=O)C1=NO[C@@H]2CN(CC3CCCCC3)C[C@H]12	x	x	n	x	x	x
O=C(c1ccncc1)N1CC2CCC(C1)N2Cc1cccc(Cl)c1	x	x	n[6.33 µM]	x	x	x
Cc1ccc(CNCCc2ccccc2)s1	x	x	n	x	x	x
Clc1cccc(CNCCc2ccc3c(c2)OCO3)c1	28.2µM	79.4µM	u	u	44.7µM	n
Nc1ccc(Oc2cccc(Oc3ccc(N)cc3)c2)cc1	u	39.8µM	n	u	44.7µM	n
OCC1OC(n2cnc3c(Cl)ncnc32)C(O)C1O (stereo not given)	x	x	x	x	x	n
CCN(CC)C(=O)N[C@@H]1C[C@H]2c3cccc4[nH]cc(c34)C[C@@H]2N(C)C1	x	x	x	x	n[21.5 µM]	n

Screens as filed in PubChem.
